Results from PubChem BioAssay (EPA / NIEHS).
“And” between values parts separate entries of the source, which are not always exact repeats. Equal values may be shown once. A structure can be active in one record and inactive in another. The source made the active and inactive calls. The calls were made as follows: active = hit-call score of the fitted dose curve at least 0.9, where 1 is the maximum; inactive = score below 0.9.

Assays:
Details in all cases: primary human lung fibroblasts
[1] = read-out: Plasminogen activator inhibitor-1 (PAI1), SERPINE1 (gene 5054); experiment: BSK_MyoF_PAI1: BioMAP Diversity Plus: MyoF Assay for Plasminogen activator inhibitor-1 (PAI1) Biomarker Activity (AID 2284256)
How it was run: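 Primary human lung fibroblasts treated with chemical for 24 h; PAI-1 levels quantified by ELISA relative to DMSO. Cytotoxicity was assessed in parallel cultures by SRB total-protein staining (0.1% SRB after 10% TCA fixation, 560 nm).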

[2] = read-out: Interleukin-8 (IL8), CXCL8 (gene 3576); experiment: BSK_MyoF_IL8: BioMAP Diversity Plus: MyoF Assay for Interleukin-8 (IL8) Biomarker Activity (AID 2284261)
How it was run: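 Human lung fibroblast (MyoF system) cultures dosed for 24 h, then IL-8 measured by ELISA. Response taken relative to DMSO; parallel SRB total-protein staining for cytotoxicity.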

Decorin, DCN (gene 1634) = experiment: BSK_MyoF_Decorin: BioMAP Diversity Plus: MyoF Assay for Decorin Biomarker Activity (AID 2284265)
How it was run: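 Human lung fibroblast cultures were dosed for 24 h, and decorin was then measured by ELISA. Parallel cultures were stained with sulforhodamine B for total protein as a cytotoxicity check. Gain of signal was fitted relative to DMSO.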

[3] = BSK_MyoF_SRB: Viability Assessment in the BioMAP Diversity Plus: MyoF Assay (AID 2284267);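 also: total protein by SRB absorbance in parallel cultures as cytotoxicity measure; cells assessed 24 h after compound addition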
How it was run: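 Human lung fibroblasts, 24 h after chemical dosing; total protein measured by 0.1% sulforhodamine B staining after 10% TCA fixation, read at 560 nm, fitted relative to DMSO baseline.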

[4] = read-out: Matrix Metallopeptidase 1 (MMP1), MMP1 (gene 4312); experiment: BSK_MyoF_MMP1: BioMAP Diversity Plus: MyoF Assay for Matrix Metallopeptidase 1 (MMP1) Biomarker Activity (AID 2284268)
How it was run: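 Human lung fibroblast primary cells; MMP1 measured by ELISA 24 h after dosing, fitted in the positive direction relative to DMSO. Parallel SRB staining (0.1%, after 10% TCA fixation, 560 nm) assesses overt cytotoxicity.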

Measured: AC50

C=CC(=O)OCCCCCCOC(=O)C=C
inactive: [2] | Decorin, DCN (gene 1634)
active: [1] 34.6 µM | [3] 20 µM | [4] 4.83 µM

O=C1CCCCCCCCCCC1
inactive: [1] | [2] | Decorin, DCN (gene 1634) | [3] | [4]

COc1ccc(C(=O)/C(Br)=C\C(=O)O)cc1
active: [2] 3.97 µM | [4] 16.1 µM and 20 µM
inactive: [1] | [2] | Decorin, DCN (gene 1634) | [3]

CCC1(C)C(=O)N(Cl)C(=O)N1Cl (stereo unspecified)
inactive: [1] | [2] | Decorin, DCN (gene 1634) | [3] | [4]

COC(OC)(C(=O)c1ccccc1)c1ccccc1
inactive: [1] | [2] | Decorin, DCN (gene 1634) | [3] | [4]

CC=C(C)C(C)=O
inactive: [1] | [2] | Decorin, DCN (gene 1634) | [3] | [4]

c1ccc2sc(SSN3CCOCC3)nc2c1
inactive: [2] | Decorin, DCN (gene 1634)
active: [1] 29.8 µM | [3] 31.5 µM | [4] 4.91 µM

O=C1CCCCCCCCCCCN1
inactive: [1] | [2] | Decorin, DCN (gene 1634) | [3] | [4]

CC1=CC=C(C(C)C)CC1
inactive: [1] | [2] | Decorin, DCN (gene 1634) | [3] | [4]

Oc1ccc(/C=C/c2cc(O)cc(O)c2)cc1
inactive: [1] | [2] | Decorin, DCN (gene 1634) | [3] | [4]

CCOC(=O)/C=C\C(=O)OCC
inactive: [1] | [2] | Decorin, DCN (gene 1634) | [3] | [4]

CCCCCC1=CCCC1=O
inactive: [1] | [2] | Decorin, DCN (gene 1634) | [3] | [4]

CC(C)c1cccc(C(C)C)c1N
inactive: [1] | [2] | Decorin, DCN (gene 1634) | [3] | [4]

COc1ccc(C(=O)c2ccccc2)c(O)c1
inactive: [1] | [2] | Decorin, DCN (gene 1634) | [3] | [4]

CC=C(C)C=CC=C(C)C
active: [1] 0.016 µM
inactive: [2] | Decorin, DCN (gene 1634) | [3] | [4]

C=CCCCCCCCCC=O
inactive: [1] | [2] | Decorin, DCN (gene 1634) | [3] | [4]

C=CC(=O)OCC(C)OCC(C)OCC(C)OC(=O)C=C (stereo unspecified)
active: [1] 30.9 µM | Decorin, DCN (gene 1634) 20 µM | [3] 33.2 µM | [4] 35.1 µM
inactive: [2]

O=C(Cl)c1c(Cl)c(Cl)c(C(=O)Cl)c(Cl)c1Cl
inactive: [1] | [2] | Decorin, DCN (gene 1634) | [3] | [4]

CCOC(=O)C1=NN(c2ccc(Cl)cc2Cl)C(C)(C(=O)OCC)C1 (stereo unspecified)
inactive: [1] | [2] | Decorin, DCN (gene 1634) | [3] | [4]

C=CC(=O)NC(C)(C)C
inactive: [1] | [2] | Decorin, DCN (gene 1634) | [3] | [4]

CCN1CN(CC)CN(CC)C1
inactive: [1] | [2] | Decorin, DCN (gene 1634) | [3] | [4]

C=CC(=O)OCCCCCCCC(C)C
inactive: [1] | [2] | Decorin, DCN (gene 1634) | [3] | [4]

Clc1cc(Cl)c(Cl)c(Cl)c1Cl
active: [1] 31.9 µM | [3] 20 µM | [4] 23.2 µM
inactive: [2] | Decorin, DCN (gene 1634)

CCCCCCOC(=O)CCCCC(=O)OCCCCCC
inactive: [1] | [2] | Decorin, DCN (gene 1634) | [3] | [4]

CCCCCCCCC(CO)CCCCCC (stereo unspecified)
inactive: [1] | [2] | Decorin, DCN (gene 1634) | [3] | [4]

CC(C)CCCCCOC(=O)CS
inactive: [1] | [2] | Decorin, DCN (gene 1634) | [3] | [4]

CCCCC1C(=O)N(c2ccccc2)N(c2ccccc2)C1=O
inactive: [1] | [2] | Decorin, DCN (gene 1634) | [3] | [4]

CC(c1cc(C(C)(C)C)cc(C(C)(C)C)c1O)c1cc(C(C)(C)C)cc(C(C)(C)C)c1O
inactive: [1] | [2] | Decorin, DCN (gene 1634) | [3] | [4]

Cc1c(O)cccc1O
inactive: [1] | [2] | Decorin, DCN (gene 1634) | [3] | [4]

CCc1cccc(C)c1N(C(=O)CS(=O)(=O)O)C(C)COC (stereo unspecified)
inactive: [1] | [2] | Decorin, DCN (gene 1634) | [3] | [4]

Nc1cccc(N)n1
inactive: [1] | [2] | Decorin, DCN (gene 1634) | [3] | [4]
